Screening results deposited in PubChem BioAssay by National Center for Advancing Translational Sciences (NCATS).
Only some compounds are listed: those with a hit (about 2.5% of all), similar ones and a draw of the others.
Cruzain noTriton = inhibitors of Trypanosoma cruzi cruzain without detergent. AID 1476. purified cruzain, Z-FR-AMC fluorescence, no detergent. P25779. Potency, µM, actives largely listed as inhibitors. 200,000 tested, 2.3% active; also: nearly all actives have a fitted effect of over 40% in size
Target sequence (P25779 123-467 limits assumed): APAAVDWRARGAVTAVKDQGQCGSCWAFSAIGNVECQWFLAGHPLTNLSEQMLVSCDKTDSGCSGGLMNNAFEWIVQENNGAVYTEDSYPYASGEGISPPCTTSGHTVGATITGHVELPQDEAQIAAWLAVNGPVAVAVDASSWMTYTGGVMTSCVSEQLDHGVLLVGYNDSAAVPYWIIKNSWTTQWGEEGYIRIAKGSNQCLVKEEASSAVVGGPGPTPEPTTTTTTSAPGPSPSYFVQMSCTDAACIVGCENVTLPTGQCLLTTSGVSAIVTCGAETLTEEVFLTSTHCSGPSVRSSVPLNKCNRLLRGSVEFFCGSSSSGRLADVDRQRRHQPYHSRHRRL
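Purified cruzain at 1.5 nM, pre-incubated 15 min with compound at room temperature in 100 mM sodium acetate pH 5.5, 5 mM DTT, 0.00005% Triton X-100. Reaction started with 2 uM Z-FR-AMC; AMC fluorescence increase over 60 s gives rate.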
Cruzain Triton = blocks cruzain activity in presence of Triton detergent; P25779; purified cruzain, Z-FR-AMC fluorescence, 0.01% Triton; Potency, µM, actives largely listed as inhibitors; 200,000 tested, 0.43% active; AID 1478; also: nearly all actives have a fitted effect of over 40% in size
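Cruzain (1.5 nM) preincubated 15 min at RT with compound in 100 mM sodium acetate pH 5.5, 5 mM DTT, 0.01% Triton X-100. Reaction started with 2 uM Z-FR-AMC; AMC fluorescence (ex 360/em 450 nm) change over 60 s gave rate.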
Each line names hits and unclear results; the compound was inactive in the other large screens. Calls follow the shape of the dose curve; as a rule, active = well fitted curve in the direction sought with a large enough effect; inconclusive = small, poorly fitted or top-dose-only effect, or another doubt; inactive = no such curve, though single readings can be large; an effect the other way counts as inactive or inconclusive.

COc1ccc2cc(C(=O)N/N=C/c3sc4ccccc4c3O)ccc2c1	Cruzain noTriton inconclusive, Cruzain Triton 28.2µM
O=C(NC1CCCC1)c1ccc2c(=O)n(Cc3ccccc3)c(SCc3ccccc3F)nc2c1	none
Cc1cc(O)c(C(c2ccccc2)N2CCC(C)CC2)c(=O)n1Cc1ccco1 (stereo unspecified)	Cruzain noTriton inconclusive
CCCCC/C=C\C/C=C\C=C\[C@@H](O)C/C=C\CCCC(=O)O	none
O=C(Nc1ccc(-c2nc3ccccc3o2)c(O)c1)c1cc(Cl)ccc1Cl	none
O=C(NC(=S)Nc1ccccc1N1CCOCC1)c1ccco1	none
Cc1nn(-c2ccccc2)c(N2CCCC2)c1/C=N/NC(=O)c1cc2ccccc2cc1O	Cruzain noTriton 16µM
Cc1cccc(CSc2nc(N)c(C#N)c(-c3cccs3)c2C#N)c1	Cruzain noTriton 25µM
Cc1ccc2nc(-c3ccc(NC(=O)c4ccco4)cc3)[nH]c2c1	Cruzain Triton 25.1µM
COC(=O)c1c(NC(=O)Cc2coc3cc(C)ccc23)sc2c1CCCC2	none
C[C@@H]1C(c2ccc(F)cc2)=NN(c2ccccc2)[C@H]1C(=O)N1CCOC1=O	none
CCOC(=O)c1c(C)[nH]c(C)c1S(=O)(=O)N1CCN(c2ccc(Cl)cc2)CC1	none
Cc1ccc(C(=O)NCC(=O)OCC(=O)NC2CCS(=O)(=O)C2)cc1C (stereo unspecified)	Cruzain noTriton 25µM, Cruzain Triton 16µM
CCCCC/C=C\C/C=C\CCCCCCCCCC(=O)NCCCC(=O)O	none
CCCCCn1c(=O)[nH]c2cc(C(=O)NCc3ccc(F)cc3)ccc2c1=O	none
COC(=O)COc1ccc(S(=O)(=O)N2CCc3ccccc3C2)cc1C	none
CC(C)(C)C1CCc2c(sc(NC(=O)c3cccs3)c2C(N)=O)C1 (stereo unspecified)	Cruzain noTriton 13µM
c1ccc2c3c([nH]c2c1)[C@@H]1[C@H]2CC[C@H]([C@H]4CCCN[C@H]42)N1CC3	none
COC(=O)c1ccccc1NC(=O)CSc1nc(=O)cc(N)n1-c1ccccc1	Cruzain Triton 25µM
COc1cccc(-n2c(SCC(=O)Nc3cccc(Cl)c3)nc3c(oc4ccccc43)c2=O)c1	Cruzain noTriton 12.6µM
COc1ccc([N+](=O)[O-])cc1NC(=O)Nc1ccccc1	none
COC(=O)Cn1c(=NC(=O)c2ccc(Cl)s2)sc2cc(F)ccc21	Cruzain noTriton 25µM
COc1cccc(Nc2sc(C(=O)c3ccc4c(c3)OCO4)c(N)c2S(=O)(=O)c2ccccc2)c1	Cruzain noTriton 7.9µM
COc1cc(OC)c(NC(=O)c2c(N3CCCC3=O)c3cc(C)ccc3n2C)cc1Cl	none
O=C(CCc1ccccc1)Nc1ccc(N2CCCCC2)cc1	none
Cc1csc2nc(COC(=O)c3ccc(NC(=O)C(C)C)cc3)cc(=O)n12	none
COc1ccccc1NC(=O)CN(c1ccc([N+](=O)[O-])cc1)S(=O)(=O)c1ccccc1	none
COc1ccc(-c2noc(CC(=O)Nc3ccc(C)c(F)c3)n2)cc1	none
Cc1cccc(OCCn2c(SCC(=O)O)nc3ccccc32)c1	none
Cc1ccc(S(=O)(=O)Oc2ccc(N=Nc3ccc(-c4ccc(N=Nc5c(O)ccc6cc(S(=O)(=O)O)cc(S(=O)(=O)O)c56)c(C)c4)cc3C)cc2)cc1	Cruzain noTriton inconclusive, Cruzain Triton 13µM
O=C(Nc1cc(-c2ccccc2F)nn1-c1ccccc1)c1ccccc1Br	Cruzain noTriton 31.6µM
CC1Cn2cc(C(=O)Nc3ccccc3C(F)(F)F)c(=O)c3c(Cl)ccc(c32)O1 (stereo unspecified)	none
Cc1ccc2nc(C3CCN(C(=O)NCc4ccccc4)CC3)[nH]c2c1	none
CC(C)CNC(=O)C(=O)Nc1c2c(nn1-c1ccc(Cl)cc1)CSC2	Cruzain noTriton inconclusive
Cc1ccc(CCNC(=O)c2nn(C)c3c2CSc2ccccc2-3)cc1	none
Cc1cccc(-n2c(N)cc(=O)nc2SCC(=O)Nc2nnc(C)s2)c1	Cruzain noTriton 25µM, Cruzain Triton inconclusive
O=c1c2ccccc2nnn1CSc1nc2ccccc2c(=O)n1Cc1ccco1	Cruzain noTriton 10µM
COc1ccc2[nH]c3c(c2c1)CCn1c-3nc2ccccc2c1=O	none
CCc1nn(CC(=O)Nc2cccc(C(C)=O)c2)c(=O)c2cc3sccc3n12	none
S=C(NCCN1CCOCC1)N/N=C/c1c2ccccc2cc2ccccc12	Cruzain noTriton inconclusive
CCOC(=O)c1c(C)oc2nc(C)nc(NCCc3ccc(OCC)c(OCC)c3)c12	none
CC(C)COc1ccc(-c2nn(-c3ccccc3)cc2C(=O)Nc2nccs2)cc1	Cruzain noTriton 10µM
O=C(CSc1nc2ccccc2c2nc(-c3ccccc3)nn12)Nc1ccc(F)cc1	none
COc1ccc(OC)c(N(CC(N)=O)S(=O)(=O)c2ccc(OC)c(OC)c2)c1	none
O=C(Nc1cccc(-c2nc3ccccc3[nH]2)c1)c1cccc(NC(=O)c2ccco2)c1	Cruzain noTriton 5µM, Cruzain Triton 10µM
N#Cc1ccccc1CN1C(=O)c2ccccc2Sc2ccc(C(=O)OCc3ccco3)cc21	Cruzain noTriton 25.1µM
CC(C)CC(C(=O)Nc1ccc2c(c1)OCCO2)N1C(=O)c2ccccc2C1=O (stereo unspecified)	none
Cc1ccc(C(=O)NCC(=O)OCC(=O)Nc2ncc(C(F)(F)F)cc2Cl)cc1	Cruzain noTriton 6.3µM, Cruzain Triton 7.1µM
O=C(c1cc(-c2cccs2)nc2ccccc12)N1CCN(S(=O)(=O)c2ccccc2)CC1	Cruzain noTriton inconclusive
CCCC1CCC(C2=N/C(=C\c3ccc(OC)c(OC)c3)C(=O)O2)CC1 (stereo unspecified)	Cruzain noTriton 2.51µM, Cruzain Triton 1µM
Cc1ccccc1NC(=O)CSc1nc(-c2ccco2)nc2cc(=O)[nH]n12	none
NC(=O)c1cc(S(=O)(=O)NCC2CCC(C(=O)Nc3ccc(Cl)cc3)CC2)cs1 (stereo unspecified)	none
C(=C\c1ccccc1)/C=N/Nc1nc(N2CCCCC2)nc(N2CCCCC2)n1	Cruzain noTriton 3.98µM
CN(C)c1ccc(/C=C/C=C2/SC(=S)N(c3ccccc3)C2=O)cc1	Cruzain noTriton 7.9µM
Cc1ccc2nc(C3CCCN(C(=O)NCc4ccccc4)C3)[nH]c2c1 (stereo unspecified)	Cruzain noTriton 6.3µM, Cruzain Triton inconclusive
Cc1nc(N2CCN(S(=O)(=O)c3ccc(F)cc3)CC2)c2c(C)c(C)sc2n1	none
Cc1cccc(NC(=O)CSc2nnc(-c3cccs3)o2)c1	none
[ClH+][Cu][ClH+].[Cu].[OH2+]c1ccc2ccccc2c1CN1CCCCC1.[OH2+]c1ccc2ccccc2c1CN1CCCCC1	none
C[C@](O)(c1ccccc1)c1nccc2ccccc12	none
Cc1cccc(C(=O)Nc2cc(-c3ccccc3F)nn2-c2ccccc2)c1	none
COc1cccc2sc(NC(=O)CS(=O)(=O)c3ccc(C)cc3)nc12	Cruzain noTriton inconclusive
CCOC(=O)CSc1ncnc2c1sc1nc(N3CCOCC3)c3c(c12)CCCC3	none
CCCCSc1nnc(-c2ccc(C)cc2)c2ccccc12	none
CCOc1ccc(S(=O)(=O)N2CCN(c3ccc(Cl)c(Cl)c3)CC2)c2ccccc12	none
COc1ccc([N+](=O)[O-])cc1NC(=O)C(C)c1ccccc1 (stereo unspecified)	none
CC(C)C(NC(=O)c1ccccc1Cl)C(=O)OCc1nc2scc(-c3ccccc3Cl)c2c(=O)[nH]1 (stereo unspecified)	Cruzain noTriton 25µM
O=C(NCc1ccco1)c1ccc2c(c1)N(Cc1ccccc1)C(=O)c1ccccc1S2	Cruzain noTriton inconclusive
